Experimental data: PubChem BioAssay AID463082 (The Scripps Research Institute Molecular Screening Center, 2010)
Hit rate of the full screen: of about 330,000 compounds, about 4,900 (1.5%) were called active.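 Rule for the calls: active = inhibition above the mean inhibition across the screen plus 3 SD (cut at about 25% in these data); inactive = the rest.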 Shown is part of a subset that was picked to be rich in actives.

What follows are molecules tested against Platelet-activating factor acetylhydrolase (Homo sapiens) (UniProt Q13093) (assay: inhibition of plasma PAF acetylhydrolase – biochemical, fluorescence polarization, human, primary screen (AID 463082;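 note: inhibitors block binding of the rhodamine activity-based probe so polarization drops; 0% = enzyme with DMSO and 100% = wells lacking pPAFAH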)). Conditions: recombinant pPAFAH, FP-rhodamine probe fluorescence polarization; at 3.39 µM; hits give high values.
Sequence of Platelet-activating factor acetylhydrolase (Homo sapiens) (Q13093 whole entry, looked up): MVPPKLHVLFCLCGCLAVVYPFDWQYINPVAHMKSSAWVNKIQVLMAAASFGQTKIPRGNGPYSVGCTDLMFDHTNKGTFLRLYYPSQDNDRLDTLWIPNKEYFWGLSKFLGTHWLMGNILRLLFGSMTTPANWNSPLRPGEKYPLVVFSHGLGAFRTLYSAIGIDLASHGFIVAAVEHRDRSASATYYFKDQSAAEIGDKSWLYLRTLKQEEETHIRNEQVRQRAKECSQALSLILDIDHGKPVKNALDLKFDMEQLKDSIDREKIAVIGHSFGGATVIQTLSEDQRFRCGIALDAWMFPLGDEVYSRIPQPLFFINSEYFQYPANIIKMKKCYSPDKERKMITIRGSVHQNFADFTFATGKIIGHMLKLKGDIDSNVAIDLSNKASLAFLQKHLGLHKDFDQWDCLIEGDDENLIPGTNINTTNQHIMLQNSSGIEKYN

| SMILES | inhibition |
| --- | --- |
| Nc1ccc2nc3c(=O)[nH]c(=S)[nH]c3nc2c1 | 47.8% (active) |
| CCn1cc(C(=O)NCCC(=O)NCCO)c(=O)c2cc3c(cc21)OCO3 | 4.78% (inactive) |
| Cc1ccc(C)c(NS(=O)(=O)c2ccc(OCC(=O)NCc3cccnc3)cc2)c1 | 26.4% (active) |
| CCOC(=O)c1sc(NC(=O)COc2ncnc3ccccc23)c(C(=O)OCC)c1C | 0.72% (inactive) |
| CN(CC(=O)NCC(c1ccccc1)N1CCCC1)S(=O)(=O)c1ccc(Cl)cc1 (configuration not stated) | -2.68% (inactive) |
| O=C(Nc1ccc(F)cc1)N1CCN(c2ccc(F)cc2)CC1 | -4.2% (inactive) |
| Cc1ccc(C(=O)O)cc1-c1ccc(/C=C2\SC(=O)N(CC(=O)Nc3ccc4c(c3)OCO4)C2=O)o1 | 30.2% (active) |
| COc1ccc(-n2c(SCC(=O)OC(C)C)nnc2-c2ccccn2)cc1 | 6.1% (inactive) |
| N#CCc1c(C#N)c(N)nc(N2CCCC2)c1C#N | -3.2% (inactive) |
| O=C1c2ccccc2NC(c2ccc(-c3cccc(Cl)c3)o2)N1O (configuration not stated) | 7.56% (inactive) |
| CCCc1cc(=O)[nH]c(SCC(=O)c2cc(C)n(CCC)c2C)n1 | 25.1% (active) |
| Cc1nc(CNS(=O)(=O)c2cc([N+](=O)[O-])ccc2C)cs1 | 1.89% (inactive) |
| CCOC(=O)C(CCOc1cccc(CC)c1)C(=O)OCC | 5.98% (inactive) |
| O=C(NCc1ccccc1CN1CCCC1)c1cccc(S(=O)(=O)Nc2ccc(F)cc2)c1 | 31.6% (active) |
| CCN1C(=O)/C(=C2/Sc3ccccc3N2CCCS(=O)(=O)O)SC1=S | 28.1% (active) |
| Cc1cccc(C)c1Nc1nnc(SCC(=O)Nc2sccc2C#N)s1 | 27.6% (active) |
| COC(=O)CCCC1=CC2=CC(=O)C(C)(OC(=O)c3cccs3)C(=O)C2=CN1CC(C)C (configuration not stated) | 5.09% (inactive) |
| Cn1c(=O)c2c(ncn2CC(=O)N/N=C/c2cn[nH]c2-c2ccc(F)cc2)n(C)c1=O | 1.61% (inactive) |
| O=C(Cc1ccccc1)NC(=S)Nc1ccc(N2CCCCC2)cc1 | 28.6% (active) |
| CC(=O)Nc1cccc(C(=O)OCC(=O)Nc2nnc(-c3ccccc3)o2)c1 | 5.98% (inactive) |
| CCC1CCCCN1C(=S)NC(=O)c1ccco1 (configuration not stated) | -4.39% (inactive) |
| Cc1nnc(SCC(=O)Nc2cccc(N)c2)n1-c1ccccc1 | 6.08% (inactive) |

| SMILES | inhibition |
| --- | --- |
| N#CC1=C(N)Oc2c(ccc3cccnc23)C1c1ccncc1 (configuration not stated) | 11.9% (inactive) |
| Cc1cccc(C)c1NC(=O)CNC(=O)Cc1ccc(Br)cc1 | 1.92% (inactive) |
| COC(=O)c1c(NC(=O)CCN2CCOCC2)sc2c1CCCC2 | 7.3% (inactive) |
| Cc1ccc(-c2nn(-c3ccccc3)cc2/C=C2\SC(=S)N(CCCCCC(=O)O)C2=O)o1 | 31.3% (active) |
| Cc1cc(C(=O)CSc2nc(N)cc(=O)[nH]2)c(C)n1Cc1ccco1 | 13.6% (inactive) |
| C=C(C)CNC(=O)c1ccc(OC2CCN(C(=O)COC)CC2)cc1 | -1.41% (inactive) |
| Cc1nc2ccccc2c(=O)n1-c1ccc(F)c(NC(=O)c2cccs2)c1 | -0.28% (inactive) |
| COc1cccc(NC(=O)NCCN2CCCCC2)c1 | 3.86% (inactive) |
| Cc1cc(NC(=O)c2ccccc2C)no1 | 2.84% (inactive) |
| CC1CCCCC1NC(=O)COC(=O)Cc1ccc(Cl)cc1 (configuration not stated) | 35.3% (active) |
| CC(Nc1nc(C(F)(F)F)nc2ccccc12)c1cccs1 (configuration not stated) | 28.4% (active) |
| Nc1cccc(S(=O)(=O)Nc2ccc(SC(F)F)cc2)c1 | 26.6% (active) |
| CCCCN(C)CCC(=O)Nc1ccc(Cl)cc1 | 1.11% (inactive) |
| Cn1nc([N+](=O)[O-])nc1Sc1ccc(C(C)(C)C)cc1 | 8.17% (inactive) |
| O=C(CN1C(=O)NC2(CCCC2)C1=O)Nc1cc(C(F)(F)F)ccc1N1CCOCC1 | 6.53% (inactive) |
| O=C(COc1ccc(NC(=O)c2ccccc2[N+](=O)[O-])cc1)c1ccc(F)cc1 | 0.54% (inactive) |
| C=CCn1c(N)cc(=O)nc1SCC(=O)Nc1cccc2ccccc12 | 0.51% (inactive) |
| CC(C)NC(=O)C(=O)NCCN1CCN(S(=O)(=O)c2ccc(Cl)cc2)CC1 | 2.1% (inactive) |
| CC(=O)Nc1cccc(OCC(=O)/C=C2\N(C)c3ccccc3C2(C)C)c1 | 1.61% (inactive) |
| O=C(CN1C(=O)/C(=C\c2ccccc2F)SC1=S)Nc1nc2ccccc2s1 | 7.09% (inactive) |
| Cn1cccc1C(C#N)c1ccccc1C#N (configuration not stated) | 6.28% (inactive) |
| O=C(NCCN1CCOC1=O)C1CCC(=O)N(CCc2ccc(Cl)cc2)C1 (configuration not stated) | 6.31% (inactive) |

| SMILES | inhibition |
| --- | --- |
| O=C(Nc1ccccc1C(=O)N1CCOCC1)c1ccc(CSc2ccccc2)cc1 | 4.67% (inactive) |
| COc1ccccc1N1CC(C(=O)NCCN2C(=O)S/C(=C\c3cccnc3)C2=O)CC1=O (configuration not stated) | 4.51% (inactive) |
| CCOC(=O)c1c(-c2ccccc2)oc2cc(Br)c(O)c(C=O)c12 | 30.1% (active) |
| Cn1cccc1/C=N/NC(=O)c1ccc(OC(F)(F)C(F)F)cc1 | 6.18% (inactive) |
| COc1cc(C(=O)Nc2oc(-c3ccccc3)c(-c3ccccc3)c2C#N)cc(OC)c1OC | 4.29% (inactive) |
| Nn1c(SCC(=O)NC2CCCc3ccccc32)nnc1C1CC1 (configuration not stated) | -1.35% (inactive) |
| NC(=O)NC(=O)CSc1nc2cc([N+](=O)[O-])ccc2n1-c1cccc(C(F)(F)F)c1 | 18.1% (inactive) |
| COc1ccc(C(CNC(=O)c2ccc(NS(=O)(=O)c3ccc(F)c(C)c3)cc2)N(C)C)cc1 (configuration not stated) | 7.73% (inactive) |
| COc1cc(/C=N/NC(=O)c2cc(C)n(-c3ccc(F)cc3)c2C)cc(OC)c1O | 9.67% (inactive) |
| CCOC(=O)C1=C(C)OC(N)=C(C#N)C1c1cncc(-c2ccc(F)cc2)c1 (configuration not stated) | 2.24% (inactive) |
| Cc1cc(C)cc(OCC(=O)OCC(=O)NC2CCCC2)c1 | 21.4% (inactive) |
| Cc1nc(NC(=O)c2cccc(Cl)c2)sc1-c1csc(Nc2cccc(Cl)c2)n1 | 11.3% (inactive) |
| O=C(CNC(=O)C1COc2ccccc2O1)N/N=C/c1cc(Br)c(O)c(Br)c1 (configuration not stated) | 26.3% (active) |
| CC(=O)Nc1ccc(S(=O)(=O)Nc2cccc(NC(=O)C(C)(C)C)c2)cc1 | 6.07% (inactive) |
| Cc1cccc(CCNS(=O)(=O)c2ccc(S(=O)(=O)NC3CCCC3)cc2)c1 | 27.3% (active) |
| O=C(NCCc1ccco1)c1nn(Cc2ccccc2)c(=O)c2ccccc12 | 1.41% (inactive) |
| COc1cnc(-c2ccccn2)nc1Oc1ccc(C(C)(C)C)cc1 | 3.59% (inactive) |
| O=C(CSc1ncnc2c1oc1ccccc12)NC1CCCC1 | -0.51% (inactive) |
| CCCN(CC(=O)Nc1ccccc1C)C(=O)c1ccc2[nH]c3c(c2c1)CC(C)CC3 (configuration not stated) | 2.57% (inactive) |
| COc1ccccc1OCc1nnc(SCC(N)=O)n1-c1ccccc1 | -7.86% (inactive) |
| CCOC(=O)[C@H]1[C@H]2COc3ccc(C)cc3[C@@H]2N2C(=O)CN(Cc3ccc(F)cc3)C(=O)[C@@]12C | -0.02% (inactive) |
| O=C(N/N=C/c1cc2c(cc1Br)OCO2)C1COc2ccccc2O1 (configuration not stated) | 8.36% (inactive) |

| SMILES | inhibition |
| --- | --- |
| CCCCN1C(=O)/C(=C2/Sc3ccc(Cl)cc3N2CC)SC1=S | 3.72% (inactive) |
| Cc1ccc(S(=O)(=O)N2CCCCC2)cc1NC(=O)[C@@H]1CCCN1C(=O)c1cccs1 | 4.96% (inactive) |
| CCOC(=O)C1(Cc2ccc(Cl)cc2)CCN(C(=O)C2=NNC(=O)CC2)CC1 | 1.54% (inactive) |
| CC(=O)Nc1ccc(S(=O)(=O)Nc2ccc(-c3ccc4nnc(C)n4n3)cc2)cc1 | 3.56% (inactive) |
| CCCCOc1ccc(N(CC(=O)NC(C)C)C(=O)CCC(=O)Nc2ccccn2)cc1 | 28.3% (active) |
| Cc1ccc(C)c(S(=O)(=O)Nc2cc(C)on2)c1 | -1.93% (inactive) |
| FC(F)(F)c1cccc(Cc2noc(CN3CCC(N4CCCCC4)CC3)n2)c1 | -0.07% (inactive) |
| CCOc1ccc(N2CC(C(=O)NCCN3C(=O)S/C(=C\c4cccnc4)C3=O)CC2=O)cc1 (configuration not stated) | 8.89% (inactive) |
| COCC1CCCN(Cc2nc(-c3ccc4c(c3)OCO4)no2)C1 (configuration not stated) | 0.91% (inactive) |
| COc1ccc(OCC(=O)OCCN(C)C)cc1 | 0.82% (inactive) |
| COc1ccc(CCOC(=O)CNC(=O)c2ccc(Cl)cc2Cl)cc1 | -0.13% (inactive) |
| CC(C)CNC(=O)C(=O)Nc1ccc(N(C)C)cc1 | -8.71% (inactive) |
| COc1ccc(OC)c(NC(=O)C2CCCN2S(=O)(=O)c2cccc3nsnc23)c1 (configuration not stated) | 1.9% (inactive) |
| CCCc1cc(=O)[nH]c(SCC(=O)c2c(N)n(CC(C)C)c(=O)n(C)c2=O)n1 | 0.06% (inactive) |
| COCCn1c(=O)[nH]c(=O)c2cc(C(=O)c3cc(OC)ccc3O)cnc21 | -1.8% (inactive) |
| COc1cc2c(C(=O)O)c(C)n(C)c2c2ccccc12 | 8.22% (inactive) |
| CC(C)CC(=O)Nc1cc(C(F)(F)F)ccc1N1CCOCC1 | -1.9% (inactive) |
| Cc1ccc(CSc2nsc(C)c2C#N)cc1 | 8.61% (inactive) |
| Cc1cc(O)c(C(=O)/C=C/c2c(F)c(F)c(F)c(F)c2F)c(=O)o1 | 27.7% (active) |
| CCOC(=O)C(C)Oc1cccc2c(=O)n(CC(=O)NCCc3ccc(OC)c(OC)c3)ccc12 (configuration not stated) | 0.87% (inactive) |
| Cc1cccc(C)c1NC(=O)CNC(=O)C1CCCC1 | -3.74% (inactive) |
